This is an account of results in PubChem BioAssay.

Active and inactive are the calls of the source.

Assay [1] can be described thus: optical density shifts of acrAB sulA E. coli – strain DRC41, OD650, 48 h, E. coli filamentation inducer project, primary screen (AID 1152).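 Note: E. coli MC1000 strain DRC41 lacking acrAB efflux pump and sulA.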 Particulars: higher = more signal, called active from +8 up or from −8 down.
Assay [2] in a line: probe aLefty1 binding on compound microarray – biochemical, small-molecule microarray, 635/667 nm fluorescence, primary screen (AID 1153).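 Note: score merges spot fluorescence with signal-to-noise ratio from the scanned slide images.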 Particulars: higher = more signal.
The nature of assay [3]: plasmodial surface anion channel blockers, osmotic lysis – cell-based, P. falciparum Indochina, OD700, 1 h, primary screen (AID 1154). As to conditions: P. falciparum Indochina infected RBC osmotic lysis, higher = more signal, called active from +8 up or from −8 down.
Assay [4] is described as follows: plasmodial surface anion channel blockers, osmotic lysis – cell-based, P. falciparum Indochina, OD700, 2 h, primary screen (AID 1155).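 Note: lysis reports solute entry through the parasite surface anion channel PSAC.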 As to conditions: P. falciparum Indochina infected erythrocytes, higher = more signal, called active from +8 up or from −8 down.
A short description of assay [5]: changes in parasitized red cell lysis, either direction – P. falciparum Indochina, OD700, 3 h, PSAC antagonist project, primary screen (AID 1156). Particulars: P. falciparum-infected erythrocytes, osmotic lysis, higher = more signal, called active from +8 up or from −8 down.
A short description of assay [6]: plasmodial surface anion channel blockers, osmotic lysis – cell-based, P. falciparum Indochina, OD700, 18 h, primary screen (AID 1157). As to conditions: P. falciparum Indochina infected erythrocytes, osmotic lysis OD700, 18 h; higher = more signal, called active from +8 up or from −8 down.
Assay [7] in a line: S6 kinase pathway phospho-S6 level changes – cell-based, A549, cytoblot, luminescence, serum-stimulated, primary screen (AID 1158).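 Note: serum-stimulated A549 lung adenocarcinoma cells; signal is phosphorylated S6 detected by cytoblot immunostaining with HRP secondary.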 Particulars: 5 h, higher = more signal.
The target of assay [8] is NADPH oxidase 2 (Homo sapiens) (UniProt P04839). The assay is described as follows: compounds shifting NOX2 Amplex Red fluorescence – cell-based, HEK293-NOX2, PMA-stimulated, NOX inhibitor project, primary screen (AID 1159). Note: test concentration not given here. As to conditions: 45 min, higher = more signal, called active from +8 up or from −8 down.
Chain of NADPH oxidase 2 (Homo sapiens) (P04839 whole entry, looked up): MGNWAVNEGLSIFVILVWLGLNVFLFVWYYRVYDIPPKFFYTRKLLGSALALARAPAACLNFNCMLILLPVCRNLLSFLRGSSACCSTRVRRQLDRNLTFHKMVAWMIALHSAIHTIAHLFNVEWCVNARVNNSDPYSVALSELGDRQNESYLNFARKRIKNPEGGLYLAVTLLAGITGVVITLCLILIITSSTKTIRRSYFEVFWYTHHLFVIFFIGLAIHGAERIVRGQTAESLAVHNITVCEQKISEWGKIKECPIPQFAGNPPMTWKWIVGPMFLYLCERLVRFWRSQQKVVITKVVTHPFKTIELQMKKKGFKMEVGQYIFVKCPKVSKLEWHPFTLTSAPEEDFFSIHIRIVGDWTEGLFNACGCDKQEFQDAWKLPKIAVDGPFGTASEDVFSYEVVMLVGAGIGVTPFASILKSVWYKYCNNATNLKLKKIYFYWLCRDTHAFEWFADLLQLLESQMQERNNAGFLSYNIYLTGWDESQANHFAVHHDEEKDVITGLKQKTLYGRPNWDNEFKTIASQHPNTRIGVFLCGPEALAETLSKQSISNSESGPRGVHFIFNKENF
The target in assay [9] is NADPH oxidase 4 (Homo sapiens) (UniProt Q9NPH5). The assay is described as follows: compounds shifting NOX4 Amplex Red fluorescence – cell-based, HEK293-NOX4, tetracycline-induced, NOX inhibitor project, primary screen (AID 1160). Particulars: HEK293-NOX4, Amplex Red H2O2 fluorescence, 45 min; higher = more signal, called active from +8 up or from −8 down.
Chain of NADPH oxidase 4 (Homo sapiens) (Q9NPH5 whole entry, looked up): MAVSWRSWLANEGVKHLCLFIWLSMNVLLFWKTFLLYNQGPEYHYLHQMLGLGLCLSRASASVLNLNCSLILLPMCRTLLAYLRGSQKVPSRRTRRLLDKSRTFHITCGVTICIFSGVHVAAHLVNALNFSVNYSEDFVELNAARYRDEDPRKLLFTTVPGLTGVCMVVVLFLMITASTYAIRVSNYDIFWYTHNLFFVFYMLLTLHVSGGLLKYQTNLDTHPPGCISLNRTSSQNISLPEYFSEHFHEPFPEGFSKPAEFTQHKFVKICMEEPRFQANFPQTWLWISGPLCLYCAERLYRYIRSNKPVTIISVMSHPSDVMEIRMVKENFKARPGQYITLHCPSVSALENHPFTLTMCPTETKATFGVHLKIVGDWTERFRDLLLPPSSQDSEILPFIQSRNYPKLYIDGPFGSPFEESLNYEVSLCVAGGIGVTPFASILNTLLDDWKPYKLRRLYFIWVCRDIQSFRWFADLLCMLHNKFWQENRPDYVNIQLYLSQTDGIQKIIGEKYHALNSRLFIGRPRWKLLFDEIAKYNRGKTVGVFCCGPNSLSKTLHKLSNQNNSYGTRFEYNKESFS
In assay [10] the target is NADPH oxidase 5 (Homo sapiens) (UniProt Q96PH1). The assay is described as follows: compounds shifting NOX5 Amplex Red fluorescence – cell-based, HEK293-NOX5, NOX inhibitor project, primary screen (AID 1161). Particulars: HEK293-NOX5, ionomycin, 45 min, higher = more signal.
Chain of NADPH oxidase 5 (Homo sapiens) (Q96PH1 whole entry, looked up): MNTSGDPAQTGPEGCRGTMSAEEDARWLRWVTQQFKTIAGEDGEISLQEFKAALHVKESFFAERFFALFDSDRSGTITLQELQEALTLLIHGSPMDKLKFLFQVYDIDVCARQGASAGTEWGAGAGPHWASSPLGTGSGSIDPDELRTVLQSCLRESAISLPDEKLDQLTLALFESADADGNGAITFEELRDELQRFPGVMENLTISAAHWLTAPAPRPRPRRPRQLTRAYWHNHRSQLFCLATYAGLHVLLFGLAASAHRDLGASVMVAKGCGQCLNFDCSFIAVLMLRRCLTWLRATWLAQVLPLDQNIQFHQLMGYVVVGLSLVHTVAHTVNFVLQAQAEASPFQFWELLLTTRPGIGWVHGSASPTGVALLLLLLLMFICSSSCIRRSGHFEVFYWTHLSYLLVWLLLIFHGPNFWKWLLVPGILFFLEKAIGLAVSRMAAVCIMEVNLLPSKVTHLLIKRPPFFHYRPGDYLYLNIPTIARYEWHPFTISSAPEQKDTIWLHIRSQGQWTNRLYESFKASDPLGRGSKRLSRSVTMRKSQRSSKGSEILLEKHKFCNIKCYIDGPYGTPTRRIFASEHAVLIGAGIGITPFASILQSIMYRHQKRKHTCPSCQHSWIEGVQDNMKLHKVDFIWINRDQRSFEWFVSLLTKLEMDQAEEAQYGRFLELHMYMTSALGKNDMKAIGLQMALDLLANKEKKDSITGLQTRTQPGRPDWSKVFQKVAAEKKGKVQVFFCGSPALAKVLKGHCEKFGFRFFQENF

For `COCCCNC(=O)[C@@]1(Sc2ccc(C)cc2)CC(=O)N(Cc2ccccc2)[C@@H]1c1ccc(CO)cc1`, the z-score in assay [1] is 0.186 (inactive); in assay [3], 1.25 (inactive); in assay [4], 0.505 (inactive); in assay [5], 1.14 (inactive); in assay [6], 0.107 (inactive); in [7] it was -0.0519. The z-score in assay [8] is 0.462 (inactive); in assay [9], 0.917 (inactive); in [10], 0.162. In [2], this compound came in with a composite z-score of -1.12.
For `CC(C)NC(=O)[C@@H]1c2ccccc2C(=O)N(C2CCCCC2)[C@H]1c1ccc(CO)cc1`, the z-score was -0.359 (inactive) in [1]; -0.521 (inactive) in [3]; 0.169 (inactive) in [4]; -0.113 (inactive) in assay [5]; -0.136 (inactive) in [6]; -0.061 in assay [7]. In addition, the z-score is 0.664 (inactive) in [8], 0.822 (inactive) in assay [9] and 0.802 in assay [10]. The compound further gave a composite z-score in assay [2] of -0.101.
Regarding `C=CCOC(=O)[C@@H]1[C@H]2C(=O)O[C@H](c3ccccc3)[C@H](c3ccccc3)N2[C@H](c2ccc(OCCOC(=O)[C@H]3C[C@H]4C(=O)N[C@@H](CCCC[N+](C)(C)C)C(=O)N4[C@H]3c3cccc(OCCO)c3)cc2)[C@@]12C(=O)Nc1ccc(I)cc12`, the z-score was -0.398 (inactive) in assay [1]; 7.62 (inactive) in assay [3]; 2.35 (inactive) in [4]; 1.59 (inactive) in [5]; 1.28 (inactive) in assay [6]; 0.0621 in [7]. In addition, the z-score was 1.68 (inactive) in [8], 0.615 (inactive) in assay [9] and 1.33 in [10]. Moreover, the composite z-score in assay [2] turned out to be 0.173.
Take `COc1ccc(C#Cc2ccc3c(c2)[C@]2(C(=O)N3)[C@H](C(=O)N3CCc4cc(OC)c(OC)cc4C3)[C@H]3C(=O)O[C@H](c4ccccc4)[C@H](c4ccccc4)N3[C@@H]2c2ccc(OCCO)cc2)cc1`: the z-score in assay [1] was 1.82 (inactive); in assay [3] it was 5.73 (inactive); in [4], 2.37 (inactive); in assay [5], 0.279 (inactive); in assay [6], 1.42 (inactive); in assay [7], 0.0867. For the same compound, the z-score was 0.0908 (inactive) in assay [8], 0.246 (inactive) in assay [9] and 0.115 in [10]. The compound also gave a composite z-score in assay [2] of 0.423.
Turning to `CC(C)N1C(=O)c2ccccc2[C@](C)(C(=O)NC2CC2)[C@@H]1c1ccc(CO)cc1`, the z-score in [1] is 0.897 (inactive); in assay [3], 0.838 (inactive); in [4], 0.122 (inactive); in assay [5] it was -0.173 (inactive); in assay [6] it was 0.475 (inactive); in assay [7] it was -0.0085. Besides, the values for the z-score in assay [8], in assay [9] and in assay [10] were -0.987 (inactive), -0.354 (inactive) and -0.547, respectively. In addition, the composite z-score in assay [2] is 0.0451.
On to `COc1cc(CO)cc(I)c1O[C@H]1C=C(C(=O)NCCO)C[C@@H](N(CCc2cccc(F)c2)C(=O)CCC2CCCC2)[C@@H]1O`, for which the z-score in assay [1] is -0.429 (inactive); in assay [3] it was 16.3 (active); in [4], 3.94 (inactive); in [5], 4.42 (inactive); in assay [6], 1.53 (inactive); in assay [7], -0.165. For the same compound, the z-score in [8] was 1.47 (inactive); in assay [9], 0.145 (inactive); in assay [10] it was -2.23. Besides, the composite z-score in [2] is 0.437.
With `C=C(CCCC)C(=O)CC[C@H](OC(=O)c1ccccc1-c1ccccc1C(=O)O)c1ccc(CO)o1`, the z-score is -0.002 (inactive) in assay [1]; 1.69 (inactive) in [3]; 0.241 (inactive) in assay [4]; 1.2 (inactive) in [5]; 0.16 (inactive) in assay [6]; -0.16 in assay [7]. Further, the z-score in assay [8] is 0.333 (inactive); in [9] it was -0.269 (inactive); in assay [10] it was -1.15. Moreover, the composite z-score in [2] is -0.0984.
Consider `CCCC[C@H]1C[C@@H]1[C@@H]1N(P(=O)(c2ccccc2)c2ccccc2)[C@](CO)(c2ccccc2)CC12CC2`, for which the z-score in assay [1] was -2.52 (inactive); in assay [3], 4.95 (inactive); in [4], 0.761 (inactive); in [5], 2.01 (inactive); in assay [6] it was 0.985 (inactive); in assay [7], 0.353. In addition, the z-score in assay [8] is -0.339 (inactive); in [9], 1.08 (inactive); in assay [10], -2.29. In [2], this compound returned a composite z-score of 0.394.
`CO[C@H]1O[C@H](CO)[C@@H](OC(=O)Nc2ccccc2-c2ccccc2)[C@H](OC(=O)Nc2ccccc2-c2ccccc2)[C@H]1OC(=O)Nc1ccccc1-c1ccccc1`: the z-score in assay [1] is 0.236 (inactive); in assay [3] it was 3.93 (inactive); in assay [4] it was 1.27 (inactive); in assay [5], -0.623 (inactive); in assay [6], 1.16 (inactive); in assay [7], 0.311. For the same compound, the z-score is 1.26 (inactive) in [8], -0.874 (inactive) in assay [9] and -0.439 in assay [10]. For the same compound, the composite z-score in assay [2] came out at 0.427.
On to `C=CCC(OC(C)=O)[C@@H]1[C@@H](N(Cc2cc3ccccc3o2)C(=O)c2cccc3ccccc23)c2cc(OCCCO)ccc2N1C(=O)Cc1ccc2ccccc2c1` (stereo not given in full), for which the z-score was -0.288 (inactive) in assay [1]; 2.06 (inactive) in [3]; 0.231 (inactive) in [4]; -0.336 (inactive) in assay [5]; 0.332 (inactive) in assay [6]; 0.778 in assay [7]. Besides, the z-score is 0.39 (inactive) in assay [8], -1.46 (inactive) in assay [9] and -2.19 in [10]. This compound yielded a composite z-score in assay [2] of -0.0547.
On to `C[N+](C)(C)CCCCNC(=O)[C@H]1C[C@H]2C(=O)N3CCC[C@H]3C(=O)N2[C@H]1c1ccc(O)cc1`, for which the z-score is -0.314 (inactive) in assay [1]; 0.542 (inactive) in assay [3]; 0.196 (inactive) in assay [4]; -1.66 (inactive) in [5]; 0.0068 (inactive) in [6]; -0.0429 in [7]. In addition, the values for the z-score in assay [8], in [9] and in assay [10] were -2.45 (inactive), -0.739 (inactive) and -1.42, respectively. In [2], this compound returned a composite z-score of -0.0141.
On to `O=C1C[C@@](C(=O)O)(c2ccc([N+](=O)[O-])cc2)[C@@H](c2ccc(CO)cc2I)N1C1CCCCC1`, for which the z-score in assay [1] is 1.52 (inactive); in assay [3] it was 17.5 (active); in [4] it was 2.77 (inactive); in [5] it was 3.02 (inactive); in assay [6], 0.202 (inactive); in [7], 1.84. Moreover, the figures for the z-score in assay [8], in [9] and in assay [10] were 1.46 (inactive), -2.82 (inactive) and -1.78, respectively. In addition, the composite z-score in [2] is 0.208.
With `CCCC[C@@H]1C[C@H]1[C@@H](NC(=O)c1ccco1)c1ccccc1`, the z-score was -2.76 (inactive) in [1]; 4.64 (inactive) in assay [3]; 1.16 (inactive) in assay [4]; 0.747 (inactive) in assay [5]; 0.545 (inactive) in [6]; -0.446 in assay [7]. The values for the z-score in [8], in assay [9] and in [10] were -1.42 (inactive), -2.53 (inactive) and 0.195, respectively. In assay [2], this compound displayed a composite z-score of -0.168.
